Broadly, the AC50 is the concentration at which the activity in the assay is half-maximal.

SMILES strings stand for the structures. Where “and” joins values, the source holds several entries; their conditions need not be identical. Equal values may be shown once. Hit rate of the full screen: of about 16,000 compounds, about 5,100 (32%) were called active. Not shown: some 25% with an inconclusive outcome. The list shows a part of the results. Unmarked numbers belong to inactive results. The call rests on the fitted dose curve; in most records, active means well fitted curve in the direction sought with a large enough effect; inconclusive means small, poorly fitted or top-dose-only effect, or effect the other way; inactive means no such curve, though single readings can be large or run the other way. Square brackets hold non-standard residues; d marks the D form. Peptide text beside a SMILES is read from it.
On the % scale 0 is the no-effect control and ±100 the full control effect.

In this experiment the target is Cytochrome P450 3A4 (Homo sapiens) (UniProt P08684). Nature of the experiment: Cytochrome panel assay with activity outcomes. The note with it: recombinant CYP, pro-luciferin dealkylation, luminescence, p450-cyp3a4; series mostly up to 57.1 µM; activity, negative = inhibition: at the top concentration.
Sequence of Cytochrome P450 3A4 (Homo sapiens) (P08684 whole entry, looked up): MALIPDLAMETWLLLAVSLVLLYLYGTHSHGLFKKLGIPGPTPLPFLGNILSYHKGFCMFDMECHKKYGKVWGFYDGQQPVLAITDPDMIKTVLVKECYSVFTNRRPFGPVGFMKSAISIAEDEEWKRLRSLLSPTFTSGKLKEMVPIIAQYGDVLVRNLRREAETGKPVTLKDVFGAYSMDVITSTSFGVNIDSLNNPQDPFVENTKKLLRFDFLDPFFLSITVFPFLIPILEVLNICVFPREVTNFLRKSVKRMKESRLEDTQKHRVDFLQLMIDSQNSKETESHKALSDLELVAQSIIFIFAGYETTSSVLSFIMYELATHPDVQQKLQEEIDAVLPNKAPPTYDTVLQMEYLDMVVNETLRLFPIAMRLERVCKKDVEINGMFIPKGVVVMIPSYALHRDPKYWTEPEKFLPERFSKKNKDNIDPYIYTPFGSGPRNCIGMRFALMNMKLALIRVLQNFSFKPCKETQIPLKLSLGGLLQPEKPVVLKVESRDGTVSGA
Turning to `Nc1nc(Cl)cc(N2CCOCC2)n1`, the “activity, negative = inhibition” value is -4.16%.

Regarding `Cn1c(=O)c(-c2cc(F)cc(F)c2)nc2cnc(N3CCOCC3)nc21`, the “activity, negative = inhibition” value is 17.1%.

Take `Cc1nc2cncnc2n(Cc2ccccc2)c1=O`: the “activity, negative = inhibition” value was 0.371%.

Take `CC(C)(C)COS(=O)OCC(C)(C)C`: the activity, negative = inhibition was -4.89% [at 11.4 µM].

Consider `O=C(O)CN1CCN(Cc2ccccc2)C1=O`, for which the “activity, negative = inhibition” value was 11.6%.

`COc1ccc2[nH]c3c(c2c1)CN(C)CC3`: the “activity, negative = inhibition” value is 0.59%.

Turning to `CCOc1cc(/C=C2/NC(=O)N(CC(=O)Nc3cccc(C)c3)C2=O)ccc1OC`, the AC50 is 1.78 µM (active).

As for `CN(C)CCCO[C@H]1[C@@H]2OC(C)(C)O[C@@H]2O[C@@H]1[C@H](O)CO`, the activity, negative = inhibition is 1.58% [at 25.6 µM].

For the molecule `O=C(NCCOC12CC3CC(CC(C3)C1)C2)c1cccc(Br)c1`, the “activity, negative = inhibition” value was -3.19% [at 2.29 µM].

Regarding `c1ccc2c(-c3c[nH]c4ccccc34)c3ccccc3nc2c1`, the AC50 was 8.91 µM (active).

As to `COc1ccc(-n2c(=O)c(-c3ccc(Cl)cc3)nc3cnc(N4CCOCC4)nc32)cc1`, the “activity, negative = inhibition” value was -5.16%.

Turning to `CCN(CC)CCNC(=O)Cn1nc(-c2ccc(C)cc2)ccc1=O`, the “activity, negative = inhibition” value is -12.6%.

With `CCOC(=O)CCN1C(=O)[C@H]2[C@@H]3[C@H](O)[C@H](O)CC(=O)[C@H]3CC[C@H]2C1=O`, the activity, negative = inhibition is -4.78% [at 11.4 µM] and -14.8% [at 11.4 µM].

Take `COc1ccc(Oc2ncc3nc(-c4cccs4)c(=O)n(-c4ccccc4)c3n2)cc1`: the AC50 was 2.51 µM (active).

Turning to `Cc1cc(O)c(C(C)C)cc1N=Cc1ccccc1O`, the AC50 was 3.16 µM (active).

As for `CC(C)c1ccc(C2C(C#N)=C(N)N3C(=C2C#N)Sc2ccccc23)cc1` (centres undefined), the “activity, negative = inhibition” value was 15.8%.

Turning to `Cn1nnnc1SCc1ccccc1[N+](=O)[O-]`, the “activity, negative = inhibition” value is 3.46% [at 2.29 µM].

Consider `CN(C)C(=O)c1ccc(-c2cc(NCc3cccnc3)ncn2)cc1`, for which the AC50 is 15.8 µM (active).

With `COc1ccc(-n2cnc3sc(-c4ccccc4)cc3c2=O)cc1`, the activity, negative = inhibition was 13% [at 2.29 µM].

On to `CCCC[C@@H]1C[C@H]1C(NC(=O)c1ccco1)c1ccc(C(=O)OC)cc1` (some centres undefined), for which the concentration at half-maximal activity (AC50) was 15.8 µM (active).

Regarding `C[C@@H](C(=O)Nc1ccc2ccccc2c1)[C@H]1C[C@]1(C)[C@H](NS(=O)(=O)c1ccc(-c2ccccc2)cc1)c1ccccc1`, the AC50 was 10 µM (active).

With `COc1ccccc1CNc1ncnc2ccc(-c3ccccc3OC)cc12`, the AC50 was 6.31 µM (active).

On to `CC(C)(C)c1ccc(C(=O)NCc2ccc(Cl)cc2)cc1`, for which the “activity, negative = inhibition” value was -23.4%.

`COC(=O)c1ccccc1NC(=O)C(CCS(C)(=O)=O)NC(C)=O` (centres undefined): the “activity, negative = inhibition” value is -0.671%.

As for `CN(Cc1ccco1)c1ncnc2ccc(-c3ccc4c(c3)OCO4)cc12`, the AC50 is 2.51 µM (active).

As for `C=CCSc1nn2c(=O)c3ccccc3nc2s1`, the AC50 was 20 µM (active).

With `CCC(C)NC(=O)C1CCCN(C(=O)NC2CCCCC2)C1` (centres undefined), the activity, negative = inhibition is 10.7% [at 2.29 µM].

Regarding `CCOC(=O)c1oc2ccccc2c1NC(=O)c1ccc(S(=O)(=O)N(C)C)cc1`, the AC50 was 14.1 µM (active).

Take `O=C(Nc1ccc2ccccc2c1)[C@H]1C[C@@H]1[C@H](NP(=O)(c1ccccc1)c1ccccc1)c1ccccc1`: the AC50 was 2.51 µM (active).

Turning to `CCNC(=O)C1CC(=O)OC12CCCCC2` (centres undefined), the “activity, negative = inhibition” value is -5.12%.

Turning to `COC(=O)c1ccc(-n2cncn2)c(F)c1`, the AC50 is 7.94 µM (active).

As to `C[C@H](NC(=O)/C(C#N)=C/c1ccc(O)c(O)c1)c1ccccc1`, the AC50 is 3.16 µM (active).

`O=C1CC(N2CCOCC2)C(=O)N1c1cccc(Cl)c1` (centres undefined): the “activity, negative = inhibition” value was -3.01%.

With `N[C@H](CO)C(=O)NCC(=O)O` (H-[dS]-Gly-OH), the activity, negative = inhibition is -1.48% [at 11.4 µM].

`N#Cc1ccccc1-c1ccc2ncnc(NC3CC3)c2c1`: the AC50 is 2 µM (active).

On to `COc1ccc(-c2ccc(=O)n(CC(=O)Nc3nnc(C(C)C)s3)n2)cc1OC`, for which the “activity, negative = inhibition” value was -18%.

Regarding `N#C/C(=C\c1cc(Cl)cc(Cl)c1O)C(=O)NC1CCCCC1`, the AC50 was 15.8 µM (active).

Regarding `Cn1c(=O)c2[nH]c(SCc3ccccn3)nc2n(C)c1=S`, the AC50 was 3.98 µM (active).

In the case of `CCOc1ccc(C(C)=O)cc1N1C(=O)C2C3C=CC(C3=C(C)C)C2C1=O` (centres undefined), the AC50 was 11.2 µM (active).

In the case of `O=c1onc(-c2cccs2)n1Cc1ccccc1`, the “activity, negative = inhibition” value was 0.721%.

As to `COc1ccccc1-c1cncnc1NCc1cnc(C)cn1`, the AC50 is 1.26 µM (active).

As for `CC(=O)NCCn1c(SCC(=O)NCc2ccco2)nc2ccccc2c1=O`, the AC50 was 15.8 µM (active).

As to `Cc1nc2c3cnn(-c4ccc(C)c(C)c4)c3ncn2n1`, the AC50 is 17.8 µM (active).

For `CC1=c2c(oc3cc(O)c(Nc4c(C)cc(O)cc4O)c(C)c23)=CC(=O)C1=Nc1c(C)cc(O)cc1O`, the activity, negative = inhibition was -19.4% [at 11.4 µM].

As for `CC(=O)NCCC(=O)Nc1sc2c(c1-c1nc3ccccc3[nH]1)CCCC2`, the AC50 was 12.6 µM (active).

`CC(=O)O[C@]12CC[N@+]3(C)CCCC[C@@H]3[C-]1Nc1ccccc12`: the “activity, negative = inhibition” value is 0.352% [at 11.4 µM].

As to `CCOC(=O)C1=C(C)NC2(O)c3ccccc3C(=O)C12O` (centres undefined), the “activity, negative = inhibition” value is 8.09%.

Consider `Nc1ncnc2c1nc(Sc1ccc(Cl)cc1)n2[C@@H]1O[C@H]2COP(=O)(O)O[C@@H]2[C@H]1O`, for which the “activity, negative = inhibition” value is 3.41%.

In the case of `CC(=O)c1cn(CCCCCCCCCCn2cc(C(C)=O)c(=O)[nH]c2=O)c(=O)[nH]c1=O`, the “activity, negative = inhibition” value is 2.06% [at 2.29 µM].

For `CCOc1ccc(-n2ccnc2SCC(=O)Nc2nnc(C)s2)cc1`, the concentration at half-maximal activity (AC50) is 14.1 µM (active).

For the molecule `CN(CCCNC(=O)c1ccc(/C=N/O)nc1)CCCN(C)Cc1ccccc1`, the “activity, negative = inhibition” value was 2.5%.

Turning to `COCCn1c(=O)c(C)nc2cnc(Oc3ccc(OC)cc3)nc21`, the AC50 is 15.8 µM (active).

Regarding `N[C@@H](C(=O)O)c1ccc(O)c(C(=O)O)c1`, the “activity, negative = inhibition” value was -20.5%.

With `O=C(Cn1cnc([N+](=O)[O-])n1)N/N=C/c1ccccc1O`, the “activity, negative = inhibition” value was -18.9%.

With `Cn1nc(C(F)(F)F)c(/C=N/OC(=O)c2ccc(Cl)cc2)c1Cl`, the “activity, negative = inhibition” value was -0.892%.

`Cc1ccc(C(=O)NCc2ccc(N3CCN(C(=O)OC(C)(C)C)CC3)cc2)cc1`: the “activity, negative = inhibition” value was -19.6%.

As for `COc1ccc(Oc2ncc3nc(C)c(=O)n(-c4ccc(OC)cc4)c3n2)cc1`, the AC50 is 3.98 µM (active).

On to `CCN(CC)CCOc1ccc(Cc2ccccc2)cc1`, for which the “activity, negative = inhibition” value is 4.64%.

As for `Cc1ccc(SCC(=O)Nc2cccc(NC(=O)c3ccco3)c2)cc1`, the AC50 is 22.4 µM (active).

On to `O=C(c1cc(C(F)(F)F)cc(C(F)(F)F)c1)N1CCC[C@@]2(CCN(c3ncccn3)C2)C1`, for which the AC50 is 10 µM (active).

Consider `NNC(=O)c1ccc[n+](CCc2ccccc2)c1`, for which the activity, negative = inhibition is -7.56% [at 11.4 µM].

Regarding `CN(Cc1ccco1)c1ccnc(-c2ccoc2)n1`, the “activity, negative = inhibition” value is -11.2%.

Turning to `COC(=O)c1cc(Br)c(=O)n(CCc2ccc(O)cc2)c1`, the AC50 is 15.8 µM (active).

For `CO[C@H]1COC(=O)C/C=C\[C@@H](C)COC(=O)[C@@H](C)NC(=O)C/C=C\[C@@H]1C`, the activity, negative = inhibition is 14.4% [at 11.4 µM].

With `CO[C@H]1COC(=O)[C@H](C)NC(=O)C/C=C\[C@@H](C)[C@@H](NS(=O)(=O)c2ccc(C)cc2)COC(=O)[C@H](OCc2ccccc2)/C=C\[C@@H]1C`, the AC50 is 3.16 µM (active).

In the case of `CC(=O)OC[C@H]1O[C@@H](O/N=C\[C@@H](C)[C@H](OCc2ccccc2)C(C)C)[C@H](OC(C)=O)[C@@H](OC(C)=O)[C@H]1OC(C)=O`, the activity, negative = inhibition is -74.7% [at 11.4 µM].

With `CCN(CC)N=Nc1[nH]nc2nc(C)cc(C)c12`, the activity, negative = inhibition was -15.1% [at 11.4 µM].

As to `NCCCCCc1nnc(SCc2ccccc2Cl)o1`, the “activity, negative = inhibition” value was -28.1%.

Turning to `COC(=O)C1=C(C)C(c2ccc(OC)cc2)NC(=S)N1` (centres undefined), the activity, negative = inhibition is -11.5% [at 2.29 µM].

Consider `Cc1ccc(S(=O)(=O)c2cc3ccccc3oc2=Nc2ccc3c(c2)OCO3)cc1`, for which the AC50 was 2 µM (active).

In the case of `COc1ccc(/C=N/Nc2snc(SC)c2C#N)cc1OC`, the AC50 is 8.91 µM (active).

Turning to `COc1ccc(-c2nc3cnc(N4CCN(C)CC4)nc3n(C)c2=O)cc1`, the “activity, negative = inhibition” value was 18.8%.

As for `Cn1c(=O)c2[nH]c(CCCCC(=O)O)nc2n(C)c1=O`, the activity, negative = inhibition was -10.1% [at 11.4 µM].

In the case of `O=C(c1ccncc1)N1CCC2(CC1)CCN(C(c1ccccc1)c1ccccc1)CC2`, the “activity, negative = inhibition” value is 20.4%.

In the case of `CC1(CCC(=O)OC2CCCCC2)OCCO1`, the activity, negative = inhibition is -7.62% [at 11.4 µM].

Regarding `FC(F)(F)c1ccc(/C=N/N2CCN(Cc3cccc4ccccc34)CC2)cc1`, the activity, negative = inhibition is 15.5% [at 2.29 µM].

On to `CCS(=O)(=O)N1CCC(C(=O)NCCN2CCN(Cc3ccccc3)CC2)CC1`, for which the “activity, negative = inhibition” value was -22.5%.

For `COc1ccc(C(=O)CN2CCN(c3ccc(F)cc3)CC2)cc1OC`, the AC50 was 28.2 µM (active).

For `CCCCCC1=C2CNC(C)(C(=O)OC)C=C2C(C)C1=O` (centres undefined), the AC50 was 12.6 µM (active).

On to `C[N+](C)(C)c1ncnc2c1ncn2[C@@H]1CCCCO1`, for which the activity, negative = inhibition was -9.49% [at 11.4 µM].

Turning to `CCCCN(CC)S(=O)(=O)c1ccc(C(=O)Nc2nnc(CSC)o2)cc1`, the activity, negative = inhibition was 2.56% [at 11.4 µM].

For the molecule `COC(=O)C/C=C\[C@@H](C)[C@@H]1C=C[C@H](OC(C)=O)[C@H](COC(C)=O)O1`, the activity, negative = inhibition was -23.4% [at 11.4 µM].

In the case of `COC(=O)Cc1c(C)nc2nc(NCc3ccccc3OC)[nH]n2c1=O`, the “activity, negative = inhibition” value was -8.91%.

For `CN(C)CCNc1ccccn1`, the activity, negative = inhibition is -5.4% [at 11.4 µM].

Turning to `CC(=O)[C@@H](C)CCO[C@@]1(C)OCC[C@@H]1C`, the activity, negative = inhibition was -5.36% [at 11.4 µM].

For the molecule `COc1ccc(NC(=O)N2CC3(CCN(S(C)(=O)=O)CC3)C2)cc1`, the “activity, negative = inhibition” value was -25.7%.

Regarding `CN1C(=O)/C(=N\OC(=O)c2cccc3ccccc23)c2ccccc21`, the AC50 is 28.2 µM (active).

Take `Cc1ccc(S(=O)(=O)Nc2nc3ccccc3nc2N2CCc3ccccc3C2)cc1`: the AC50 was 2.82 µM (active).

As for `CO[C@@H]1COC(=O)C/C=C\[C@@H](C)[C@H](OC)COC(=O)[C@@H](C)COC(=O)C/C=C\[C@H]1C`, the activity, negative = inhibition was -12.1% [at 11.4 µM].

Values taken from PubChem BioAssay AID1851 (National Center for Advancing Translational Sciences (NCATS), 2009).
